Laboratory results from PubChem BioAssay (NCI).
This is part of a sample that, as a whole, favours compounds with a hit. Of some 83,000 tested, about 20% had one in any assay.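 Method: cells in 96-well plates; compound added at one concentration; 48 h incubation; percent growth measured; values under 10 scored active.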 Activity calls are given as the source filed them.

Key:
Experiment in all cases: NCI-60 one-dose screen, 48 h (100 = growth as untreated, 0 = no growth, -100 = all killed)
Conditions in all cases: 10 µM unless noted
SK-MEL-2 melanoma = test system: SK-MEL-2 melanoma
EKVX NSCLC = test system: EKVX NSCLC
SN12C renal = test system: SN12C renal
UO-31 renal = test system: UO-31 renal
TK-10 renal = test system: TK-10 renal
ACHN renal = test system: ACHN renal
CAKI-1 renal = test system: CAKI-1 renal
A498 renal = test system: A498 renal
CCRF-CEM leukemia = test system: CCRF-CEM leukemia
MOLT-4 leukemia = test system: MOLT-4 leukemia

Measured: growth

CCOC(=O)c1c(NC(=O)c2ccc(C(F)(F)F)cc2)sc2c(CN3CCN(C)CC3)c(O)ccc12
inactive: SK-MEL-2 melanoma 44.8% | EKVX NSCLC 21.5%
active: SN12C renal -75.7% | UO-31 renal -93.6% | TK-10 renal -71.2% | ACHN renal -89.4% | CAKI-1 renal -66% | A498 renal -6.72% | CCRF-CEM leukemia -24.6% | MOLT-4 leukemia -36.5%

C=C(C=O)[C@@H]1CC[C@]2(C(=O)O)CC[C@]3(C)C(CC[C@@H]4[C@@](C)(CCC#N)[C@H](C(=C)C=O)CC[C@]43C)[C@@H]12 (stereo not given in full)
active: CCRF-CEM leukemia 2.89% | MOLT-4 leukemia 5.55%
inactive: SK-MEL-2 melanoma 61.1% | EKVX NSCLC 100% | SN12C renal 66.4% | UO-31 renal 32.8% | TK-10 renal 128% | ACHN renal 51.8% | CAKI-1 renal 17.8% | A498 renal 96.9%

COc1ccc2c(c1)c(/C=N/Nc1ccnc3cc(Cl)ccc13)cn2C
active: SK-MEL-2 melanoma -80.8% | EKVX NSCLC -81.2% | SN12C renal -81.5% | UO-31 renal -89.5% | TK-10 renal -79.9% | ACHN renal -97.3% | CAKI-1 renal -92% | A498 renal -90% | CCRF-CEM leukemia -29.2% | MOLT-4 leukemia -49.6%

CC(C)NC(=O)c1cc(-c2ccc(NC(=O)Nc3ccc(F)c(C(F)(F)F)c3)cc2)nc2cccnc12
inactive: SK-MEL-2 melanoma 107% | EKVX NSCLC 95.3% | SN12C renal 98.4% | UO-31 renal 92.3% | TK-10 renal 96.6% | ACHN renal 90.5% | CAKI-1 renal 97.7% | A498 renal 89.7% | CCRF-CEM leukemia 90.2% | MOLT-4 leukemia 117%

CC(C)(C)Nc1nc2c(OCCc3ccccc3)cccn2c1-c1ccc([N+](=O)[O-])cc1
inactive: SK-MEL-2 melanoma 60.5% | EKVX NSCLC 41.8% | SN12C renal 75.5% | UO-31 renal 31.6% | TK-10 renal 66.5% | ACHN renal 54.4% | CAKI-1 renal 43.3% | A498 renal 97.7% | CCRF-CEM leukemia 53.7% | MOLT-4 leukemia 18.1%

Cc1ccc(C(=O)CSc2nnc(-c3ccc(-c4ccc(Cl)cc4)nc3C)o2)cc1
inactive: SK-MEL-2 melanoma 112% | EKVX NSCLC 68.6% | SN12C renal 99.7% | UO-31 renal 93.9% | TK-10 renal 191% | ACHN renal 95.4% | CAKI-1 renal 95.8% | A498 renal 98.2% | CCRF-CEM leukemia 108% | MOLT-4 leukemia 103%

COc1ccc(-c2cnc(NC(=O)CCCCCCNC(=O)C(O)(O)C(F)(F)F)s2)cc1
inactive: EKVX NSCLC 19.6% | CCRF-CEM leukemia 18.7%
active: SK-MEL-2 melanoma -27.3% | SN12C renal 3.72% | UO-31 renal -27.4% | TK-10 renal -20.1% | ACHN renal -29.5% | CAKI-1 renal -39.9% | A498 renal -44.2% | MOLT-4 leukemia 6.5%

NC1C2CCC1CN(c1cnc(C(=O)Nc3cc(F)cc4cccnc34)cn1)C2 (stereo not given)
inactive: SK-MEL-2 melanoma 101% | EKVX NSCLC 71.2% | SN12C renal 56.1% | UO-31 renal 34.9% | TK-10 renal 91.2% | ACHN renal 28.3% | CAKI-1 renal 38.5% | A498 renal 72.8% | CCRF-CEM leukemia 25% | MOLT-4 leukemia 16.3%

COc1ccc(C(C)=C(c2ccc(OCCN3CCCCCC3)cc2)c2ccc(OCCN3CCCCCC3)cc2)cc1
inactive: TK-10 renal 27.1% | A498 renal 27.9%
active: SK-MEL-2 melanoma -65.2% | EKVX NSCLC 1.68% | SN12C renal 0.944% | UO-31 renal -79.3% | ACHN renal -57.8% | CAKI-1 renal -45.9% | CCRF-CEM leukemia 0.672% | MOLT-4 leukemia -5.35%

Oc1[nH]c2ccc(Cl)cc2c1N=Nc1nc(N=Nc2c(O)[nH]c3ccc(Cl)cc23)nc(N2CCCCC2)n1
active: CCRF-CEM leukemia 9.81%
inactive: SK-MEL-2 melanoma 86.7% | EKVX NSCLC 50.8% | SN12C renal 42.5% | UO-31 renal 86.7% | TK-10 renal 121% | ACHN renal 88.6% | CAKI-1 renal 88.1% | A498 renal 94.2% | MOLT-4 leukemia 22.1%

Cc1[nH]c(C(=O)Nc2ccccc2OCc2cccc(C(=O)NC3CCNC3)c2)c(Cl)c1Cl (stereo not given)
inactive: SK-MEL-2 melanoma 101% | EKVX NSCLC 79.6% | UO-31 renal 84.9% | TK-10 renal 101% | ACHN renal 74.9% | CAKI-1 renal 27.5% | A498 renal 79.7%
active: SN12C renal -33.5% | CCRF-CEM leukemia 6.3% | MOLT-4 leukemia 1.73%

O=C(N/N=C/c1cc2ccccc2nc1Cl)c1cc(-c2nc3ccccc3[nH]2)nc2ccccc12
inactive: SK-MEL-2 melanoma 82.8% | EKVX NSCLC 93.5% | SN12C renal 99.9% | UO-31 renal 70.7% | TK-10 renal 91.7% | ACHN renal 89% | CAKI-1 renal 71.6% | A498 renal 54.6% | CCRF-CEM leukemia 87.8% | MOLT-4 leukemia 82.2%

O=C(CSc1nnc(-c2cccs2)n1-c1ccccc1)Nc1ccccc1
inactive: SK-MEL-2 melanoma 108% | EKVX NSCLC 76.7% | SN12C renal 83.5% | UO-31 renal 64.4% | TK-10 renal 105% | ACHN renal 59.6% | CAKI-1 renal 63.6% | A498 renal 84.9% | CCRF-CEM leukemia 93.7% | MOLT-4 leukemia 93.6%

Cc1ccc(C(=O)CSc2nc3ccccc3c(=O)n2C)cc1
inactive: SK-MEL-2 melanoma 95.7% | EKVX NSCLC 71.5% | SN12C renal 94.2% | UO-31 renal 56.6% | TK-10 renal 134% | ACHN renal 83.7% | CAKI-1 renal 72.7% | A498 renal 99.8% | CCRF-CEM leukemia 83.6% | MOLT-4 leukemia 88%

O=S(=O)(NCCCNc1nccc(-c2[nH]c(-c3ccccc3)nc2-c2ccc(F)c(O)c2)n1)c1ccccc1
inactive: SK-MEL-2 melanoma 31.6% | EKVX NSCLC 102% | SN12C renal 107% | UO-31 renal 144% | TK-10 renal 154% | ACHN renal 95.4% | CAKI-1 renal 105% | A498 renal 114% | CCRF-CEM leukemia 47.9% | MOLT-4 leukemia 51.3%

Cc1ccsc1[C@H]1c2[nH]c3ccccc3c2C[C@H]2C(=O)N(CCCCCCC(=O)NO)CC(=O)N12
inactive: SK-MEL-2 melanoma 92% | EKVX NSCLC 87.3% | SN12C renal 86.5% | UO-31 renal 75.6% | TK-10 renal 84% | ACHN renal 93.5% | CAKI-1 renal 90.6% | A498 renal 109% | CCRF-CEM leukemia 26.5% | MOLT-4 leukemia 40%

Cc1[nH]c(C(=O)Nc2ccc(C(=O)NCC3CCNCC3)cc2OC(C)C)c(Cl)c1Cl
inactive: SK-MEL-2 melanoma 97.9% | EKVX NSCLC 82.8% | SN12C renal 81.4% | UO-31 renal 88.6% | TK-10 renal 90.2% | ACHN renal 99.9% | CAKI-1 renal 76.7% | A498 renal 79.4% | CCRF-CEM leukemia 32.6% | MOLT-4 leukemia 19.6%

COc1ccc(/C=N/NC(=O)c2c(N)nn(C)c2Nc2ccccc2)cc1
active: SK-MEL-2 melanoma 7.07%
inactive: EKVX NSCLC 69.7% | SN12C renal 57.6% | UO-31 renal 51.2% | TK-10 renal 89.2% | ACHN renal 50% | CAKI-1 renal 39.8% | A498 renal 33.1% | CCRF-CEM leukemia 38.5% | MOLT-4 leukemia 49.4%

O=C(/C=C/Nc1ccc(S(=O)(=O)Nc2ncccn2)cc1)c1ccc(N=Cc2c(O)[nH]c3ccccc23)cc1
inactive: SK-MEL-2 melanoma 118% | EKVX NSCLC 103% | SN12C renal 98.3% | UO-31 renal 92.4% | TK-10 renal 112% | ACHN renal 106% | CAKI-1 renal 94.4% | A498 renal 98.5% | CCRF-CEM leukemia 104% | MOLT-4 leukemia 109%

O=c1[nH][nH]c(-c2ccc(F)cc2)c1-c1nc2ccccc2s1
inactive: SK-MEL-2 melanoma 100% | EKVX NSCLC 90.1% | SN12C renal 82% | UO-31 renal 87.3% | TK-10 renal 154% | ACHN renal 95.1% | CAKI-1 renal 87.1% | A498 renal 67.9% | CCRF-CEM leukemia 86.6% | MOLT-4 leukemia 95.8%

COC(=O)[C@@H](Cc1c[nH]c2ccccc12)NC(=O)CCCCOc1cc(O)c2c(=O)cc(-c3ccccc3)oc2c1
inactive: SK-MEL-2 melanoma 90.5% | EKVX NSCLC 86.8% | SN12C renal 95.2% | UO-31 renal 68.8% | TK-10 renal 132% | ACHN renal 91.8% | CAKI-1 renal 71.9% | A498 renal 70% | CCRF-CEM leukemia 83.1% | MOLT-4 leukemia 65.1%

CC(Nc1c(C#N)cnc2ccc(-c3cncc(O)c3)cc12)c1ccccc1 (stereo not given)
active: SK-MEL-2 melanoma -43.6% | EKVX NSCLC -13.6% | SN12C renal -5.67% | UO-31 renal -9.46% | TK-10 renal -13.2% | ACHN renal 3.13% | CAKI-1 renal 7.08% | MOLT-4 leukemia 2.65%
inactive: A498 renal 45% | CCRF-CEM leukemia 10.6%

CC1=C(C)C(=O)C(Nc2ccc3c(c2)OCCO3)=C(Br)C1=O
active: MOLT-4 leukemia -7.79%
inactive: SK-MEL-2 melanoma 114% | EKVX NSCLC 73.7% | SN12C renal 99.7% | UO-31 renal 95.8% | TK-10 renal 135% | ACHN renal 101% | CAKI-1 renal 102% | A498 renal 103% | CCRF-CEM leukemia 13.2%

CN1CCN(c2ccc(Nc3nc(NCCNC(=O)c4ccccc4)c4sccc4n3)cc2)CC1
inactive: SK-MEL-2 melanoma 96.6% | EKVX NSCLC 97.3% | SN12C renal 74% | UO-31 renal 66% | TK-10 renal 137% | ACHN renal 54.6% | CAKI-1 renal 48.3% | A498 renal 130% | CCRF-CEM leukemia 27.9% | MOLT-4 leukemia 13.9%

N#Cc1c(-c2cccs2)cc(-c2cnccn2)nc1SCC(=O)N/N=C/c1ccncc1
inactive: SK-MEL-2 melanoma 121% | EKVX NSCLC 99% | SN12C renal 110% | UO-31 renal 88.4% | TK-10 renal 128% | ACHN renal 109% | CAKI-1 renal 95.9% | A498 renal 116% | CCRF-CEM leukemia 103% | MOLT-4 leukemia 117%

CN1CCC[C@]2(C)[C@H]3CC[C@@H]4[C@@H]5[C@H]6OC[C@@]5(CCC6(C)C)CC[C@@]4(C)[C@]3(C)CC[C@H]2C1(C)C
inactive: SK-MEL-2 melanoma 108% | EKVX NSCLC 99.6% | SN12C renal 88.9% | UO-31 renal 91.5% | TK-10 renal 108% | ACHN renal 86.9% | CAKI-1 renal 10.4% | A498 renal 90.1% | CCRF-CEM leukemia 66.4% | MOLT-4 leukemia 37.7%
